Results taken from the supplement of paper PMC8728848.
Many of the other results were omitted from the sample, so the strongest signals are more common in it than they were.

Assays:
Test in all cases: glycan array binding signal (z-score within array); higher = stronger binding
Conditions in all cases: glycan notation: IUPAC condensed, linker removed
[1] = target: Fuc(a1-2)Gal(b1-3)GlcNAc(b1-2)Man(a1-3)[Fuc(a1-2)Gal(b1-3)GlcNAc(b1-2)Man(a1-6)]Man(b1-4)GlcNAc(b1-4)GlcNAc
Outline: (§1)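 The Consortium for Functional Glycomics database supplied 3228 glycan arrays, of which those lacking an available protein sequence were dropped. The binding signal, a within-array Z-score, was averaged across arrays of the same protein sequence and across linkers. Negative scores can be read as non-binding.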

[2] = target: Fuc(a1-2)Gal(b1-3)[Fuc(a1-4)]GlcNAc
Outline: as §1

[3] = target: Fuc(a1-2)Gal(b1-4)GlcNAc(b1-2)Man
Outline: as §1

[4] = target: Fuc(a1-2)Gal(b1-4)[Fuc(a1-3)]GlcNAc(b1-3)[Neu5Ac(a2-6)Gal(b1-4)GlcNAc(b1-6)]Gal(b1-4)Glc
Outline: as §1

[5] = target: Fuc(a1-3)[Gal(b1-4)]GlcNAc(b1-3)GalNAc
Outline: as §1

[6] = target: Fuc(a1-3)[Gal3S(b1-4)]GlcNAc6S
Outline: as §1

Gal(a1-3)Gal(b1-3)GlcNAc = target: Gal(a1-3)Gal(b1-3)GlcNAc
Outline: as §1

[7] = target: Gal(a1-3)Gal(b1-3)[Fuc(a1-4)]GlcNAc(b1-2)Man(a1-3)[Gal(a1-3)Gal(b1-3)[Fuc(a1-4)]GlcNAc(b1-2)Man(a1-6)]Man(b1-4)GlcNAc(b1-4)GlcNAc
Outline: as §1

Gal(a1-3)GalNAc = target: Gal(a1-3)GalNAc
Outline: as §1

Gal(a1-4)Gal(b1-4)Glc = target: Gal(a1-4)Gal(b1-4)Glc
Outline: as §1

Gal(b1-3)Gal(b1-4)GlcNAc = target: Gal(b1-3)Gal(b1-4)GlcNAc
Outline: as §1

[8] = target: Gal(b1-3)GlcNAc(b1-3)Gal(b1-4)[Fuc(a1-3)]GlcNAc(b1-6)[Gal(b1-3)GlcNAc(b1-3)]Gal(b1-4)Glc
Outline: as §1

[9] = target: Gal(b1-3)[Fuc(a1-4)]GlcNAc(b1-3)Gal(b1-3)[Fuc(a1-4)]GlcNAc
Outline: as §1

[10] = target: Gal(b1-4)GlcNAc(b1-2)Man(a1-6)[GlcNAc(b1-2)Man(a1-3)]Man(b1-4)GlcNAc(b1-4)GlcNAc
Outline: as §1

[11] = target: Gal(b1-4)GlcNAc(b1-3)Gal(b1-4)GlcNAc
Outline: as §1

[12] = target: Gal(b1-4)GlcNAc(b1-3)Gal(b1-4)GlcNAc(b1-2)[Gal(b1-4)GlcNAc(b1-3)Gal(b1-4)GlcNAc(b1-6)]Man(a1-6)[Gal(b1-4)GlcNAc(b1-3)Gal(b1-4)GlcNAc(b1-2)Man(a1-3)]Man(b1-4)GlcNAc(b1-4)GlcNAc
Outline: as §1

[13] = target: Gal(b1-4)GlcNAc(b1-3)Gal(b1-4)GlcNAc(b1-2)[Gal(b1-4)GlcNAc(b1-3)Gal(b1-4)GlcNAc(b1-6)]Man(a1-6)[Gal(b1-4)GlcNAc(b1-3)Gal(b1-4)GlcNAc(b1-2)Man(a1-3)]Man(b1-4)GlcNAc(b1-4)[Fuc(a1-6)]GlcNAc
Outline: as §1

[14] = target: Gal(b1-4)GlcNAc(b1-3)Gal(b1-4)GlcNAc(b1-3)Gal(b1-4)GlcNAc(b1-2)Man(a1-3)[Gal(b1-4)GlcNAc(b1-3)Gal(b1-4)GlcNAc(b1-3)Gal(b1-4)GlcNAc(b1-2)Man(a1-6)]Man(b1-4)GlcNAc(b1-4)[Fuc(a1-6)]GlcNAc
Outline: as §1

[15] = target: Gal(b1-4)GlcNAc(b1-3)Gal(b1-4)GlcNAc(b1-3)Gal(b1-4)GlcNAc(b1-3)Gal(b1-4)GlcNAc(b1-3)Gal(b1-4)GlcNAc(b1-2)Man(a1-3)[Gal(b1-4)GlcNAc(b1-3)Gal(b1-4)GlcNAc(b1-3)Gal(b1-4)GlcNAc(b1-3)Gal(b1-4)GlcNAc(b1-3)Gal(b1-4)GlcNAc(b1-2)Man(a1-6)]Man(b1-4)GlcNAc(b1-4)GlcNAc
Outline: as §1

[16] = target: Gal(b1-4)GlcNAc(b1-3)Gal(b1-4)GlcNAc(b1-3)[Gal(b1-4)GlcNAc(b1-3)Gal(b1-4)GlcNAc(b1-6)]GalNAc
Outline: as §1

[17] = target: Gal(b1-4)GlcNAc(b1-3)[Fuc(a1-3)GlcNAc(b1-6)]Gal(b1-4)Glc
Outline: as §1

[18] = target: Gal(b1-4)GlcNAc(b1-6)[Gal(b1-3)]GalNAc
Outline: as §1

Gal3S(b1-3)GlcNAc = target: Gal3S(b1-3)GlcNAc
Outline: as §1

[19] = target: Gal3S(b1-3)[Fuc(a1-4)]GlcNAc
Outline: as §1

[20] = target: Gal3S(b1-4)[Fuc(a1-3)]Glc6S
Outline: as §1

[21] = target: Gal3S(b1-4)[Fuc(a1-3)]GlcNAc6S
Outline: as §1

Gal3S6S(b1-4)GlcNAc6S = target: Gal3S6S(b1-4)GlcNAc6S
Outline: as §1

Gal6P(b1-4)GlcNAc = target: Gal6P(b1-4)GlcNAc
Outline: as §1

Gal6S(b1-3)GlcNAc6S = target: Gal6S(b1-3)GlcNAc6S
Outline: as §1

Gal6S(b1-4)Glc6S = target: Gal6S(b1-4)Glc6S
Outline: as §1

Gal6S(b1-4)GlcNAc6S = target: Gal6S(b1-4)GlcNAc6S
Outline: as §1

[22] = target: GalNAc(b1-3)Gal(a1-6)Gal(b1-4)Glc
Outline: as §1

GalNAc3S(b1-4)GlcNAc3S = target: GalNAc3S(b1-4)GlcNAc3S
Outline: as §1

[23] = target: Glc(a1-4)Glc(a1-4)Glc(a1-4)Glc
Outline: as §1

[24] = target: Glc(a1-6)Glc(a1-6)Glc(a1-6)Glc
Outline: as §1

GlcA(b1-6)Gal = target: GlcA(b1-6)Gal
Outline: as §1

GlcNAc(b1-3)Gal = target: GlcNAc(b1-3)Gal
Outline: as §1

[25] = target: GlcNAc(b1-3)Gal(b1-4)GlcNAc(b1-2)Man(a1-3)[GlcNAc(b1-3)Gal(b1-4)GlcNAc(b1-2)Man(a1-6)]Man(b1-4)GlcNAc(b1-4)GlcNAc
Outline: as §1

[26] = target: GlcNAc(b1-3)Gal(b1-4)GlcNAc(b1-3)Gal(b1-4)GlcNAc(b1-2)Man(a1-3)[GlcNAc(b1-3)Gal(b1-4)GlcNAc(b1-3)Gal(b1-4)GlcNAc(b1-2)Man(a1-6)]Man(b1-4)GlcNAc(b1-4)GlcNAc
Outline: as §1

[27] = target: GlcNAc(b1-3)Gal(b1-4)GlcNAc(b1-6)[GlcNAc(b1-3)]Gal(b1-4)GlcNAc
Outline: as §1

[28] = target: Man(a1-2)Man(a1-2)Man(a1-3)Man
Outline: as §1

[29] = target: Man(a1-3)[Man(a1-6)]Man(a1-6)[Man(a1-3)]Man
Outline: as §1

[30] = target: Man(a1-3)[Man(a1-6)]Man(a1-6)[Man(a1-3)]Man(b1-4)GlcNAc(b1-4)GlcNAc
Outline: as §1

[31] = target: Man(a1-3)[Man(a1-6)]Man(b1-4)GlcNAc(b1-4)[Fuc(a1-6)]GlcNAc
Outline: as §1

Man(a1-6)Man = target: Man(a1-6)Man
Outline: as §1

[32] = target: Neu5Ac(a2-3)Gal(b1-3)[Fuc(a1-4)]GlcNAc(b1-3)Gal(b1-3)[Fuc(a1-4)]GlcNAc
Outline: as §1

[33] = target: Neu5Ac(a2-3)Gal(b1-3)[Fuc(a1-4)]GlcNAc(b1-3)Gal(b1-4)[Fuc(a1-3)]GlcNAc
Outline: as §1

[34] = target: Neu5Ac(a2-3)Gal(b1-4)GlcNAc(b1-2)Man(a1-3)[Neu5Ac(a2-3)Gal(b1-4)GlcNAc(b1-2)Man(a1-6)]Man(b1-4)GlcNAc(b1-4)[Fuc(a1-6)]GlcNAc
Outline: as §1

[35] = target: Neu5Ac(a2-3)Gal(b1-4)GlcNAc(b1-3)Gal(b1-4)GlcNAc(b1-3)Gal(b1-4)GlcNAc(b1-2)Man(a1-3)[Neu5Ac(a2-3)Gal(b1-4)GlcNAc(b1-3)Gal(b1-4)GlcNAc(b1-3)Gal(b1-4)GlcNAc(b1-2)Man(a1-6)]GalNAc
Outline: as §1

[36] = target: Neu5Ac(a2-3)Gal(b1-4)GlcNAc(b1-3)Gal(b1-4)[Fuc(a1-3)]GlcNAc
Outline: as §1

[37] = target: Neu5Ac(a2-3)Gal6S(b1-4)GlcNAc
Outline: as §1

[38] = target: Neu5Ac(a2-6)Gal(b1-4)GlcNAc(b1-3)Gal(b1-4)GlcNAc(b1-3)Gal(b1-4)GlcNAc(b1-2)Man(a1-3)[Neu5Ac(a2-6)Gal(b1-4)GlcNAc(b1-3)Gal(b1-4)GlcNAc(b1-3)Gal(b1-4)GlcNAc(b1-2)Man(a1-6)]GalNAc
Outline: as §1

[39] = target: Neu5Ac(a2-6)Gal(b1-4)GlcNAc(b1-3)Gal(b1-4)[Fuc(a1-3)]GlcNAc(b1-3)Gal(b1-4)[Fuc(a1-3)]GlcNAc
Outline: as §1

[40] = target: Neu5Ac(a2-6)Gal(b1-4)GlcNAc6S
Outline: as §1

[41] = target: Neu5Gc(a2-3)Gal(b1-4)GlcNAc(b1-3)Gal(b1-4)GlcNAc(b1-2)Man(a1-3)[Neu5Gc(a2-3)Gal(b1-4)GlcNAc(b1-3)Gal(b1-4)GlcNAc(b1-2)Man(a1-6)]Man(b1-4)GlcNAc(b1-4)GlcNAc
Outline: as §1

B1: EULS2 M2 (Oryza sativa) (protein)
chain: MVYCRANPNYAMTARNGAVVLAPANPKDEYQHWIKDMRWSTSIKDEEGYPAFALVNKATGQAIKHSLGQSHPVRLVPYNPEVMDESVLWTESRDVGNGFRCIRMVNNIYLNFDAFHGDKYHGGVRDGTDIVLWKLCEGDSQRWKIQPYYILEQKLISEEDLNSAVDHHHHHH
glycan array binding signal (z-score) [1]: 2.57 | glycan array binding signal (z-score) [2]: 0.051 | glycan array binding signal (z-score) [3]: -0.221 | glycan array binding signal (z-score) [4]: -0.288 | glycan array binding signal (z-score) [5]: -0.239 | glycan array binding signal (z-score) [6]: 0.046 | glycan array binding signal (z-score) (Gal(a1-3)Gal(b1-3)GlcNAc): 6.13 | glycan array binding signal (z-score) [7]: 0.228 | glycan array binding signal (z-score) (Gal(a1-3)GalNAc): -0.346 | glycan array binding signal (z-score) (Gal(a1-4)Gal(b1-4)Glc): -0.552 | glycan array binding signal (z-score) (Gal(b1-3)Gal(b1-4)GlcNAc): -0.911 | glycan array binding signal (z-score) [8]: -0.897 | glycan array binding signal (z-score) [9]: -0.418 | glycan array binding signal (z-score) [10]: -0.086 | glycan array binding signal (z-score) [11]: 0.298 | glycan array binding signal (z-score) [12]: 1.3 | glycan array binding signal (z-score) [13]: 0.142 | glycan array binding signal (z-score) [14]: -0.152 | glycan array binding signal (z-score) [15]: 2.79 | glycan array binding signal (z-score) [16]: -0.129 | glycan array binding signal (z-score) [17]: -0.485 | glycan array binding signal (z-score) [18]: 0.142 | glycan array binding signal (z-score) (Gal3S(b1-3)GlcNAc): -0.359 | glycan array binding signal (z-score) [19]: -0.012 | glycan array binding signal (z-score) [20]: 0.271 | glycan array binding signal (z-score) [21]: 3.8 | glycan array binding signal (z-score) (Gal3S6S(b1-4)GlcNAc6S): 13.3 | glycan array binding signal (z-score) (Gal6P(b1-4)GlcNAc): -0.418 | glycan array binding signal (z-score) (Gal6S(b1-3)GlcNAc6S): 4.18 | glycan array binding signal (z-score) (Gal6S(b1-4)Glc6S): 4.74 | glycan array binding signal (z-score) (Gal6S(b1-4)GlcNAc6S): 2.72 | glycan array binding signal (z-score) [22]: 0.855 | glycan array binding signal (z-score) (GalNAc3S(b1-4)GlcNAc3S): 0.228 | glycan array binding signal (z-score) [23]: -0.217 | glycan array binding signal (z-score) [24]: -0.066 | glycan array binding signal (z-score) (GlcA(b1-6)Gal): 0.412 | glycan array binding signal (z-score) (GlcNAc(b1-3)Gal): -0.404 | glycan array binding signal (z-score) [25]: -0.176 | glycan array binding signal (z-score) [26]: 0.163 | glycan array binding signal (z-score) [27]: -0.388 | glycan array binding signal (z-score) [28]: -0.332 | glycan array binding signal (z-score) [29]: 7.3 | glycan array binding signal (z-score) [30]: 3.29 | glycan array binding signal (z-score) [31]: 0.966 | glycan array binding signal (z-score) (Man(a1-6)Man): 5.83 | glycan array binding signal (z-score) [32]: 0.084 | glycan array binding signal (z-score) [33]: -0.548 | glycan array binding signal (z-score) [34]: -0.323 | glycan array binding signal (z-score) [35]: -0.26 | glycan array binding signal (z-score) [36]: -0.328 | glycan array binding signal (z-score) [37]: -0.449 | glycan array binding signal (z-score) [38]: 0.058 | glycan array binding signal (z-score) [39]: -0.268 | glycan array binding signal (z-score) [40]: -0.389 | glycan array binding signal (z-score) [41]: 0.09
